For 16 molecules, composite z-score and z-score results are on record in PubChem BioAssay.

In assay [1] the test system is Plasmodium falciparum Sir2 (PF13_0152, Sir2A). Briefly: Plasmodium falciparum Sir2A binding compounds – biochemical, small-molecule microarray, 635 nm fluorescence, primary screen (AID 1098).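 Further: score merges spot fluorescence intensity with its signal-to-noise ratio.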 To be noted: fluorescence 635 nm, higher = more signal.
A short description of assay [2]: probe aDKK1 binding to arrayed compounds – biochemical, biotinylated probe, 635/667 nm fluorescence, primary screen (AID 1099).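 Further: score merges 667nm spot fluorescence with signal to noise across triplicate slides; reference of the scale not given here.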 As to conditions: small-molecule microarray, higher = more signal.
The nature of assay [3]: probe aCHRDL2 binding to arrayed compounds – biochemical, biotinylated probe, 635/667 nm fluorescence, primary screen (AID 1100). As to conditions: small-molecule microarray, higher = more signal.
A short description of assay [4]: change in splice reporter luminescence, either direction, cell-based, HEK293, spliceosome inhibition project, primary screen (AID 1101).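 Further: HEK293 cells carrying a splicing-competent luciferase reporter gene; test concentration not given here.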 To be noted: HEK293 splicing luciferase reporter, 24 h, higher = more signal, called active from +8 up or from −8 down. (Reporter assays use an easily measured gene product as a stand-in for the process of interest.)
Assay [5] deals with Fibroblast growth factor 10 (Homo sapiens) (UniProt O15520). The experiment in a line: compounds binding fibroblast growth factor 10 – biochemical, small-molecule microarray, 635 nm fluorescence, primary screen (AID 1102). As to conditions: FGF10 binding, fluorescence 635 nm, higher = more signal.
Chain of Fibroblast growth factor 10 (Homo sapiens) (O15520 whole entry, looked up): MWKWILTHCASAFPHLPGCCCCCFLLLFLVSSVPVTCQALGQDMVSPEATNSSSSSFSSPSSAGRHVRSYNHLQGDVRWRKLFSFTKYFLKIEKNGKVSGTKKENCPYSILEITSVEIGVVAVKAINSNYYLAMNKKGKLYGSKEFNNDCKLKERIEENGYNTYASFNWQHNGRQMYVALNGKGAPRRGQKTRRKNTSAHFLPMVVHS
The test system of assay [6] is glycogen synthase kinase-3 (GSK3A per assay name; protocol says GSK3B). The experiment in a line: compounds binding glycogen synthase kinase-3 – biochemical, small-molecule microarray, 635 nm fluorescence, GSK3A, primary screen (AID 1103). Further: the record names both GSK3A and GSK3B. To be noted: fluorescence 635 nm, higher = more signal.
Assay [7] has as its target Epidermal growth factor receptor (Homo sapiens) (UniProt P00533). Briefly: compounds binding epidermal growth factor receptor – biochemical, small-molecule microarray, 635 nm fluorescence, primary screen (AID 1104).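 Further: score merges 667 nm emission intensity with spot signal to noise over triplicate slides.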 To be noted: EGFR binding, higher = more signal.
For assay [8], the target named is Follistatin-related protein 3 (Homo sapiens) (UniProt O95633). The experiment in a line: compounds binding follistatin-related protein 3 – biochemical, small-molecule microarray, 635 nm fluorescence, primary screen (AID 1105).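 Further: score merges emission near 667 nm and signal to noise per printed spot across three slides.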 To be noted: FSTL3 binding, higher = more signal.
Chain of Follistatin-related protein 3 (Homo sapiens) (O95633 whole entry, looked up): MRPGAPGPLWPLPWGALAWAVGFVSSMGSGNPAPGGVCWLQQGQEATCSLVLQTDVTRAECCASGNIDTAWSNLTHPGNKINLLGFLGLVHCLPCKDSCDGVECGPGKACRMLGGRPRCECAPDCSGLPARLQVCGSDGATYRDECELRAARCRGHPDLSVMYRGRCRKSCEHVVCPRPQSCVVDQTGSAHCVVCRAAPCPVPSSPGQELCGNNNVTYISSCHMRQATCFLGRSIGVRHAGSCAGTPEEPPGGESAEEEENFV
Assay [9] addresses Dickkopf-related protein 1 (Homo sapiens) (UniProt O94907). Briefly: small molecules binding DKK1 protein – biochemical, small-molecule microarray, 635 nm fluorescence scan, primary screen (AID 1106).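 Further: score merges emission near 667 nm with signal to noise over three replicate slides.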 To be noted: higher = more signal.
Assay [10] relates to Inhibin beta A chain (activin A). The experiment in a line: small molecules binding activin A – biochemical, small-molecule microarray, 635 nm fluorescence scan, primary screen (AID 1107).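 Further: mouse activin A protein probed at 4.33 µg/mL on printed slides; score merges bound-protein fluorescence near 667 nm with spot signal-to-noise.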 As to conditions: INHBA, higher = more signal.

The source made the active and inactive calls.

Chain of Epidermal growth factor receptor (Homo sapiens) (P00533 whole entry, looked up): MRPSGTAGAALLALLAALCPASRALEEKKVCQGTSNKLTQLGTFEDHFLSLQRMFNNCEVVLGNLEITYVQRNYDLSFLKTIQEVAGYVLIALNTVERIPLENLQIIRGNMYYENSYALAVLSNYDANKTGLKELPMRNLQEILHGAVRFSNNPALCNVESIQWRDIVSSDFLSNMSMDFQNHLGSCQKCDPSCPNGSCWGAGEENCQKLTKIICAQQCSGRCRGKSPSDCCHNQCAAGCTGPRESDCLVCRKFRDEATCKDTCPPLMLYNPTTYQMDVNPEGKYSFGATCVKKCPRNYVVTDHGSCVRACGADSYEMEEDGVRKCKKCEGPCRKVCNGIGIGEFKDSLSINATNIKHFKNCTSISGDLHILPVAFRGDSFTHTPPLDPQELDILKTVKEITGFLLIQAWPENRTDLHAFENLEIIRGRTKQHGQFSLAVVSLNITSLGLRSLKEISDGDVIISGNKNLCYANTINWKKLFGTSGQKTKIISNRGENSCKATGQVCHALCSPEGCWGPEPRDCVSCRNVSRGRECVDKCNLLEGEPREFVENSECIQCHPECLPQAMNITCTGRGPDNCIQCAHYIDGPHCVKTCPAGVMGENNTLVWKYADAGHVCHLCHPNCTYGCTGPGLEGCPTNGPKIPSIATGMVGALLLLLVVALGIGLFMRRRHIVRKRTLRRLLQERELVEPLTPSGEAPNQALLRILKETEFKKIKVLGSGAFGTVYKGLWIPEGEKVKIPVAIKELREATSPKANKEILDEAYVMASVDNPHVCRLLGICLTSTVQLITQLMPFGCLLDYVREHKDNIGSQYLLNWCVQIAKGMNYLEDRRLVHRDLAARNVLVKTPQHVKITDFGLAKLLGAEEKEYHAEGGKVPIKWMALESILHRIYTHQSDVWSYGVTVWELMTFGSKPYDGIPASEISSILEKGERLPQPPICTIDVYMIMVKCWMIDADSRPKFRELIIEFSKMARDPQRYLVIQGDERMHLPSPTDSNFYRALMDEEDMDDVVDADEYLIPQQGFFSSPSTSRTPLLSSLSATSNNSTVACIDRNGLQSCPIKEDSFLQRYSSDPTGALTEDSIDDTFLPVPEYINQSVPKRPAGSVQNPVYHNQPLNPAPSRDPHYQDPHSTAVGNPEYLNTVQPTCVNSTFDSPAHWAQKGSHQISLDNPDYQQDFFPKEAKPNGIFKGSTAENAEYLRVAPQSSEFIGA
Chain of Dickkopf-related protein 1 (Homo sapiens) (O94907 whole entry, looked up): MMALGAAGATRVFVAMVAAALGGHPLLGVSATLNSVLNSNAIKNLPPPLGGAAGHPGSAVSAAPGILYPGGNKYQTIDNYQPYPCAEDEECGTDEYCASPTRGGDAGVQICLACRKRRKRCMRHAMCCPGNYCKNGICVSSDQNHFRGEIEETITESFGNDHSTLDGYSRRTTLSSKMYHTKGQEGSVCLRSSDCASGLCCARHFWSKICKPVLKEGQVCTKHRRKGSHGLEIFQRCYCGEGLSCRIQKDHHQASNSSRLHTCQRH

As to `CS(=O)(=O)CCOC(=O)C1=CC(c2ccc(CO)cc2)=CC(C2CC2)N(Cc2cc3c(cc2Br)OCO3)C=C1C(=O)OCCS(C)(=O)=O` (stereo not given), the composite z-score in assay [1] came to 0.848; in [2], 0.296; in assay [3], 0.351; in [5], 1.08; in [6], 1.18; in [7], 0.425. Besides, the results for the composite z-score in [8], in assay [9] and in assay [10] were 0.932, 0.391 and 0.701, respectively. Moreover, the z-score in assay [4] was 0.883 (inactive).

As for `COc1ccc([Si](C)(C)[C@@H]2[C@@H](CCn3cc([C@H](O)c4ccccc4)nn3)O[C@]3(C(=O)N(Cc4ccc(N5C(=O)c6cccc7cccc5c67)cc4)c4ccccc43)[C@H]2C)cc1`, the composite z-score in assay [1] was 0.286; in assay [2], -0.187; in assay [3], -0.0017; in assay [5], -0.456; in assay [6] it was -0.513; in [7], -0.471. For the same molecule, the composite z-score in assay [8] was -0.586; in assay [9] it was -0.795; in assay [10], -0.409. Moreover, the z-score in assay [4] was -1.5 (inactive).

Take `CCCCC=C[C@@H](NC(=O)c1ccc(C(=O)OC)cc1)c1ccccc1`: the composite z-score in assay [1] was 0.741; in [2], -0.095; in assay [3] it was 0.613; in assay [5], 0.335; in assay [6], 0.804; in [7], 0.239. In addition, the composite z-score in assay [8] was determined as 0.279; in [9], 0.393; in assay [10], 0.629. The z-score in assay [4] was -3.67 (inactive).

Regarding `CC(C)C[C@@H]1NC(=O)[C@H]2C[C@@H](C(=O)NCCCCCNC(=O)CS)[C@@H](c3cccc(OCCO)c3)N2C1=O`, the composite z-score in [1] is 1.52; in assay [2], -0.0356; in assay [3], -0.003; in [5], 1.03; in assay [6] it was 1.32; in [7], 1.08. In addition, the values for the composite z-score in assay [8], in [9] and in [10] were 1.36, 1.44 and 1.25, respectively. In assay [4], the z-score was 0.684 (inactive).

With `Cc1ccc(S[C@]2(C(=O)NCCN3CCOCC3)CC(=O)N(Cc3cc(C(F)(F)F)cc(C(F)(F)F)c3)[C@@H]2c2ccc(CO)cc2I)cc1`, the composite z-score in [1] is 1.4; in assay [2], 0.104; in assay [3], 0.868; in [5], -0.743; in assay [6] it was -0.799; in assay [7], -0.981. For the same molecule, the composite z-score was -0.492 in assay [8], -1.34 in assay [9] and 0.551 in assay [10]. Further, the z-score in assay [4] is -2.04 (inactive).

Consider `COC(=O)[C@@]1(Cc2ccccc2)N=C(c2ccc(OCCCO)cc2)O[C@H]1c1ccccc1N=[N+]=[N-]`, for which the composite z-score in assay [1] is 1.38; in assay [2] it was 0.0861; in assay [3] it was 0.657; in assay [5] it was 0.883; in assay [6], 0.887; in assay [7] it was -0.003. Besides, the results for the composite z-score in assay [8], in assay [9] and in assay [10] were 0.848, 0.425 and 1.23, respectively. The z-score in assay [4] was -0.384 (inactive).

As to `CCCCC=C[C@@H](NC(=O)c1cccs1)c1ccccc1`, the composite z-score in [1] is -0.15; in [2], -0.0451; in assay [3], 0.359; in [5], 0.44; in [6], 0.476; in assay [7], -0.273. The results for the composite z-score in [8], in [9] and in [10] were -0.171, 0.13 and 0.764, respectively. The z-score in [4] was -3.77 (inactive).

Consider `C=CC[C@@]1(C(=O)NCC(O)CO)N=C(c2ccc(OCCCO)cc2)O[C@@H]1c1ccccc1N=[N+]=[N-]` (stereo not given in full), for which the composite z-score in [1] was 0.663; in [2] it was 0.854; in assay [3], 1.12; in assay [5] it was 0.618; in assay [6] it was -0.669; in [7], -0.656. The composite z-score is 0.326 in assay [8], -0.612 in [9] and 1.02 in [10]. Also, the z-score in assay [4] was -1.25 (inactive).

`CCOC(=O)C1=C[C@@H](C(C)C)N(S(=O)(=O)c2ccc(C)cc2)[C@H]1c1ccc(C(C)C)cc1`: the composite z-score is 1.65 in [1]; -0.132 in assay [2]; -0.229 in assay [3]; 1.04 in assay [5]; 1.3 in assay [6]; 0.848 in assay [7]. The composite z-score came out at 1.35 in [8], 0.57 in [9] and 0.375 in assay [10]. Further, the z-score in assay [4] was 0.449 (inactive).

With `COc1ccc(C(=O)Nc2cccc(CN3C(=O)[C@]4(O[C@H](CC(=O)N5CCC[C@H]5CO)[C@@H]([Si](C)(C)c5ccc(OC)cc5)[C@@H]4C)c4ccccc43)c2)cc1`, the composite z-score in [1] was 1.27; in [2] it was -0.202; in assay [3], -0.067; in assay [5], 0.703; in [6], 1.12; in assay [7], 0.317. Also, the composite z-score in [8] is 0.737; in assay [9], 0.65; in [10], -0.0762. Further, the z-score in assay [4] was -0.0342 (inactive).

Consider `Cc1ccc(S[C@]2(C(=O)NCc3ccccc3)CC(=O)N(Cc3ccccc3Cl)[C@@H]2c2ccc(CO)cc2I)cc1`, for which the composite z-score is 0.49 in assay [1]; 0.302 in assay [2]; 1.13 in [3]; -0.761 in [5]; -0.528 in assay [6]; -1.17 in assay [7]. Besides, the values for the composite z-score in assay [8], in assay [9] and in assay [10] were -0.689, -1.22 and 0.962, respectively. Further, the z-score in assay [4] was -1.6 (inactive).

As for `O=C(CS)NCCCCCCNC(=O)[C@@H]1C[C@@H]2C(=O)N3CCC[C@H]3C(=O)N2[C@@H]1c1ccc(O)cc1`, the composite z-score in assay [1] was 0.425; in [2], -0.207; in [3] it was 0.597; in assay [5], -0.252; in assay [6], 0.691; in assay [7], -0.226. For the same molecule, the composite z-score in [8] is -0.32; in assay [9], 0.17; in assay [10], -0.41. In addition, the z-score in assay [4] was 0.552 (inactive).

For the molecule `COCCOC(=O)N1C(=O)[C@@]2(c3cc(C#CCC(C(=O)OC)C(=O)OC)ccc31)[C@H](c1ccc(O)cc1)N1[C@H](c3ccccc3)[C@H](c3ccccc3)OC(=O)[C@H]1[C@@H]2C(N)=O`, the composite z-score in [1] was determined as 0.224; in assay [2] it was 0.36; in assay [3] it was 0.461; in [5] it was 0.833; in assay [6], 1.06; in assay [7] it was 0.212. Besides, the composite z-score in assay [8] came out at 0.825; in [9], 0.417; in assay [10] it was 0.626. The z-score in [4] is -1.06 (inactive).

With `CCCN1C(=O)[C@]2(COC(c3ccc(OCCCO)cc3)=N2)Cc2ccccc21`, the composite z-score is 1.08 in assay [1]; 1.09 in assay [2]; 1.1 in assay [3]; 0.736 in assay [5]; 1 in [6]; -0.542 in assay [7]. The composite z-score was 0.378 in assay [8], 0.0779 in [9] and 0.854 in [10]. Moreover, the z-score in assay [4] is 0.409 (inactive).

Regarding `CCOC(=O)C[C@H]1[C@H](OC(=O)c2ccc(-c3ccccc3)cc2)[C@@H](NC(=O)c2ccc(-c3ccccc3)cc2)c2cc(OCCCO)ccc2N1C(=O)Cc1ccc(OC)cc1`, the composite z-score in assay [1] was -0.253; in [2], -0.0067; in [3], 0.45; in assay [5], 0.256; in assay [6] it was -0.194; in [7], -0.0509. For the same molecule, the figures for the composite z-score in [8], in [9] and in [10] were -0.0478, 0.0032 and 0.638, respectively. The z-score in assay [4] is 0.101 (inactive).

`Cc1ccc(S[C@]2(C(=O)NCc3ccccc3)CC(=O)N(Cc3ccccc3)[C@@H]2c2ccc(CO)cc2)cc1`: the composite z-score in assay [1] was 0.979; in [2] it was 0.114; in [3], 0.694; in [5], -0.173; in [6], -0.789; in assay [7], -1.22. Also, the composite z-score is -1.01 in assay [8], -0.799 in assay [9] and -0.317 in assay [10]. In addition, in assay [4], the z-score was 0.643 (inactive).
